Only some compounds are listed: those with a hit (about 11% of all), similar ones and a draw of the others.
IMPase Li inh – qHTS Assay for Identifying the Cell-Membrane Permeable IMPase Inhibitors: Potentiation with Lithium; CHO-M1 cells, IP1 TR-FRET (IP-One), carbachol + lithium; Potency, µM (titrated, usually from 59.4 µM), inactives show at the top dose activity, negative = IMPase inhibition, usual class: inhibitors; hit rate 0.35% among 210,000; AID 1457, 2008;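 further: IP1 builds up when IMPase is blocked and the TR-FRET signal falls; potency means the concentration at half of the fitted maximal effect; plate controls were basal vehicle for no effect and high inhibitor control for full effect; nearly all actives have a fitted effect of over 50% in size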
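CHO cells stably expressing M1 receptor (2000/well, cultured 16–30 h) treated 30 min at 37C with compound plus low lithium. Cytosolic IP1 by TR-FRET (665/620 ratio and 620 channel) after 10 min lysis; AC50 by Hill fit.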
HPGD inh – qHTS Assay for Inhibitors of HPGD (15-Hydroxyprostaglandin Dehydrogenase) | hit rate 4.3% among 150,000 | purified HPGD, NADH fluorescence kinetic, PGE2 substrate | 15-hydroxyprostaglandin dehydrogenase [NAD(+)] (Homo sapiens), P15428 | Potency, µM, for inactives: at the highest dose activity change, negative = inhibition, actives largely listed as inhibitors; active means well fitted inhibition curve with a large enough effect, not every such curve was filed as active; inconclusive means small, poorly fitted or top-dose-only effect, or another doubt; inactive means no such curve, though single readings can be large or run the other way; further: potency means the concentration at half of the fitted maximal effect
Target sequence (P15428 whole entry, looked up): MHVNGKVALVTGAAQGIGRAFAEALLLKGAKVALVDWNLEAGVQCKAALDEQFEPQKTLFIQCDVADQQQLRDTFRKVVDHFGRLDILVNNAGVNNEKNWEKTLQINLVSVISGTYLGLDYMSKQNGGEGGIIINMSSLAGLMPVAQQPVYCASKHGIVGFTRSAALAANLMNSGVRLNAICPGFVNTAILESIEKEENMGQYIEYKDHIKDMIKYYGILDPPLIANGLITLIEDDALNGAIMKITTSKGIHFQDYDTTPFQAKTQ
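NADH formation kinetics: reaction with 30 uM PGE2 and 1 mM NAD+ (final), 20 nM enzyme, Tris-HCl pH 8 with Tween 20, after 15 min compound preincubation at room temperature. Fluorescence change, last versus first of five reads.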
PNC inhibitor – High Content Assay for Compounds that inhibit the Assembly of the Perinucleolar Compartment; activity change (PNC), negative = inhibition, % at 10 µM; AID 2417, 2010; hit rate 3.1% among 140,000; PC3M PTB-GFP, PNC prevalence imaging, 16 h; active compounds read low;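 active means readout at or below -70, meaning at least 70% loss of cells showing the perinucleolar compartment, a nuclear body marking cancer cells; inconclusive means readout between -30 and a set limit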;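 further: plate controls were DMSO wells for no effect and camptothecin positive control wells for full effect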
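PC3M cells stably expressing PTB-GFP, 750–1000 cells/well, treated 16 h at 37 °C with compound (23 nl of library stock), in duplicate. After paraformaldehyde fixation and Hoechst stain, imaged at 20x; PNC prevalence scored by image analysis.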
ALDH1A1 inh – qHTS Assay for Inhibitors of Aldehyde Dehydrogenase 1 (ALDH1A1); hit rate 7.3% among 220,000; AID 1030, 2008; Aldehyde dehydrogenase 1A1 (Homo sapiens), P00352; Purified ALDH1A1, NADH fluorescence, propionaldehyde substrate; Potency, µM (highest dose often 75.3 µM), for the others: at the highest dose activity, negative = inhibition, most hits filed as inhibitors; active means well fitted inhibition curve with a large enough effect, not every such curve was filed as active; inconclusive means small, poorly fitted or top-dose-only effect, or another doubt; inactive means no such curve, though single readings can be large or run the other way;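 further: potency means the concentration at half of the fitted maximal effect; plate controls were no enzyme wells and a reference inhibitor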
Target sequence (P00352 whole entry, looked up): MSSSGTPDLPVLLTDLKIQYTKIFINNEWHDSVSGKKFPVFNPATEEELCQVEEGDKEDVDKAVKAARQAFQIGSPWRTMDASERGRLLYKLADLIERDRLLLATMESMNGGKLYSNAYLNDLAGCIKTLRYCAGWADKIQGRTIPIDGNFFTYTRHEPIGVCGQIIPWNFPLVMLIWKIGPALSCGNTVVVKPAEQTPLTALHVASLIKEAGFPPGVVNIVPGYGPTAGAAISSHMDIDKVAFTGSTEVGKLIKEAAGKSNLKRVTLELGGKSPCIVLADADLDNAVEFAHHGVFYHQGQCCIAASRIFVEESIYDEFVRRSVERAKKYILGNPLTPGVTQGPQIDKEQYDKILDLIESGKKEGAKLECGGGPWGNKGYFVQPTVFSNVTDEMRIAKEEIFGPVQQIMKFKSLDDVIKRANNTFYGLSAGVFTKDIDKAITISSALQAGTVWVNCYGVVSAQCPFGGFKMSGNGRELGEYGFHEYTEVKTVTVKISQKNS
IMPase cell inh – qHTS Assay for Identifying the Cell-Membrane Permeable IMPase Inhibitors; Inositol monophosphatase 1 (Rattus norvegicus), P97697; inhibition (IP1 accumulation), % at 46.1 µM; CHO-M1 cells, IP1 accumulation, HTRF TR-FRET ratio; AID 901, 2007; 120,000 tested, under 10 active; active means well fitted curve in the direction sought with a large enough effect in the signal ratio, not every such curve was filed as active; inconclusive means small, poorly fitted or top-dose-only effect, or a change in a side signal; inactive means no such curve, though single readings can be large or run the other way; the % refers to the signal ratio;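 further: cells stimulated with carbachol in lithium chloride buffer; plate controls were DMSO basal wells for no effect and reference inhibitor wells for full effect; higher means more IMPase inhibition seen as more IP1 and lower FRET ratio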
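CHO-M1 cells (CHO stably expressing M1 receptor), compound up to 46 uM final, stimulated with carbachol (50 uM as added) in buffer with 50mM LiCl, pH 7.4, 30 min at 37C. Cytosolic IP1 read by TR-FRET; AC50 from Hill fits.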
NPSR antag – qHTS Assay for Antagonists of the Neuropeptide S Receptor: cAMP Signal Transduction; CHO-NPSR cells, cAMP TR-FRET, antagonist mode; Potency, µM (top dose mostly 38.3 µM), for the others: at the top dose activity change, negative = inhibition, most hits filed as inhibitors; hit rate 1% among 220,000; further: potency means the concentration at half of the fitted maximal effect; nearly all actives have a fitted effect of over 50% in size
The depositor's hits bear a star; ? = inconclusive; . = no result shown; [ ] = remark or other dose. Unless noted, the call rests on the fitted dose curve; in most records, active means well fitted curve in the direction sought with a large enough effect; inconclusive means small, poorly fitted or top-dose-only effect, or another doubt; inactive means no such curve, though single readings can be large; an effect the other way counts as inactive or inconclusive. Unless noted, on the % scale 0 is the no-effect control and ±100 the full control effect.

SMILES	IMPase Li inh	HPGD inh	PNC inhibitor	ALDH1A1 inh	IMPase cell inh	NPSR antag
CC(CCc1ccccc1)NC(=O)CN1CCN(c2ccccc2)CC1 (stereo not given)	19%	.	.	32µM*	.	-9%
OCc1cn(-c2ccccc2)nc1-c1ccc(-c2nn(-c3ccccc3)cc2CO)cc1	28µM*	?	22	?	0	?
O=C1Nc2ccc(NS(=O)(=O)c3cccs3)c3cccc1c23	11%[38.3 µM]	-16%	-25	16µM*	3	-29%[46.1 µM]
COc1cccc(C(=O)NCCOc2cc(C)cc(C)c2)c1	-3%	-9%	49	16µM*	.	3%
CCC(NC(=O)C1(C)CC1(Br)Br)c1ccc(C)cc1 (stereo not given)	8%[38.3 µM]	-18%	?	4%	-3	-13%[46.1 µM]
COc1ccc(NC(=O)/C(Cl)=C(/Cl)S(=O)(=O)Cc2ccc(C)cc2)cn1	3%[38.3 µM]	-7%	17	2.5µM*	10	4µM*
Cc1cccc(C(=O)NNC(=O)c2ccccc2)c1	2%	1%	27	12%	.	14%
O=C(O)CCCNC(=O)OCc1ccccc1	-26%[38.3 µM]	0%	-24	8%	-5	-13%[46.1 µM]
CCc1sc(C(=O)Nc2cc(Cl)ccc2N2CCCCC2)cc1C	27%[38.3 µM]	?	65	?	0	-18%[46.1 µM]
O=C(Nc1ccc2c(c1)OCCO2)C1c2ccccc2C(=O)N2CCc3ccccc3C12 (stereo not given)	0%[38.3 µM]	-1%	-20	-3%	-3	-20%[46.1 µM]
O=C(CSc1ccc(-c2ccc(F)cc2)nn1)NCC1CCCO1 (stereo not given)	-3%	.	.	3%	.	11%
Cc1cccc(NC(=O)c2cc([N+](=O)[O-])ccc2N2CCCCC2)n1	12%	.	.	?	.	10µM*
Cc1ccccc1-c1nc2sc3c(c2c(=O)o1)CCC3	7%	16µM*	12	-16%	-15	-7%[46.1 µM]
CC1CCN(C(=O)c2cc(-c3ccc(Cl)c(Cl)c3)on2)CC1	9%	14µM*	216	?	-4	-12%[46.1 µM]
CC(C)CNC(=O)C1CCN(c2ccc(S(=O)(=O)N3CCOCC3)cc2Cl)CC1	0%[38.3 µM]	16µM*	-20	16%	8	-4%[46.1 µM]
N#CC1=C2SCN(Cc3ccccc3)CN2C(=O)CC1c1cccs1 (stereo not given)	11µM*	20µM*	-19	11µM*	?	?
Clc1ccc(-c2nnc3n2CCCC3)cc1	8%[38.3 µM]	-29%	40	6%	5	-1%[46.1 µM]
N#CC1=C(N)SC(N)=C(C#N)C1C1CC=CCC1 (stereo not given)	12%[38.3 µM]	-17%	-22	?	4	-12%[46.1 µM]
Cc1cccc(-c2n[nH]c([N+](=O)[O-])n2)c1	-16%[38.3 µM]	-22%	79	1%	0	-3%[46.1 µM]
Cc1cc(Cl)c(OCCOCCN2CCCCC2)c(Br)c1	11%	-12%	-102*	?	.	8%
CC(Sc1nc(-c2ccccc2)cc(C(F)(F)F)n1)C(=O)Nc1sc2c(c1C(N)=O)CCC2 (stereo not given)	0%	32µM*	3	?	.	-30%
O=C(N/N=C/c1ccsc1)c1cc(-c2cccs2)nc2ccccc12	1%	?	?	114%	.	-9%
Cc1ccc2nc3c(cc2c1)CN(Cc1ccco1)C(=NCC1CCCO1)S3 (stereo not given)	10%	-17%	12	?	7	-24%[46.1 µM]
Cc1cccc(OCC(=O)Nc2ccc(N3CCCC3)cc2)c1C	8%[38.3 µM]	0%	24	13µM*	12	-5%[46.1 µM]
CCN1CCN(C(=S)Nc2ccc(C(C)=O)cc2)CC1	4%	.	.	5%	.	2%
SMILES	IMPase Li inh	HPGD inh	PNC inhibitor	ALDH1A1 inh	IMPase cell inh	NPSR antag
Cc1[nH]n(-c2ccccc2)c(=O)c1CCOC(=O)c1cccc(C(F)(F)F)c1	6%[38.3 µM]	-17%	-11	4%	1	-18%[46.1 µM]
COc1ccc(S(=O)(=O)Nc2cc(C(C)C)c(O)cc2C)cc1	33%[38.3 µM]	-4%	-3	0.32µM*	9	-24%[46.1 µM]
COC(=O)c1c(NC(=O)C2CC2)sc2c1CCN(C(C)=O)C2	30%[38.3 µM]	-21%	38	?	5	-8%[46.1 µM]
CC1=C(C(=O)Nc2ccccn2)C(c2ccc(Br)cc2)NC(=S)N1 (stereo not given)	6%	-6%	?	0.71µM*	.	-3%
CC(NC(=O)c1ccc(F)cc1)C(c1cccs1)N1CCN(C)CC1 (stereo not given)	-7%	-12%	-116*	11%	-8	-4%[46.1 µM]
COC(=O)c1ccc(NC(=O)CSc2nccn2CCc2ccccc2)cc1	46%[38.3 µM]	-23%	-17	20µM*	-2	0%[46.1 µM]
CN(C)/N=C/c1ccc(OC(=O)c2cccc([N+](=O)[O-])c2)cc1	9%	.	.	-5%	.	-8%
Cc1ccc(Cn2ccc(NC(=O)c3nc4ncccn4n3)n2)cc1	-7%[38.3 µM]	-6%	-17	5%	-1	-4%[46.1 µM]
Cc1ccc(NC(=O)CCNCc2ccco2)cc1S(=O)(=O)N(C)C	17%	.	.	16µM*	.	14%
O=C(Nc1sc2c(c1C(=O)O)CCC2)c1ccco1	-23%[38.3 µM]	22µM*	-24	-5%	5	-14%[46.1 µM]
Cc1ccc(C(C2=C(O)CC(C)(C)CC2=O)C2C(=O)CC(C)(C)CC2=O)s1 (stereo not given)	-3%[38.3 µM]	3.2µM*	-12	8.9µM*	-2	-13%[46.1 µM]
O=C(NCC1CCCO1)c1cc2n(n1)C(C(F)(F)F)CC(c1ccc(F)cc1)N2 (stereo not given)	-3%[38.3 µM]	?	1	?	-8	22%[46.1 µM]
O=C(Nc1cnn(Cc2ccc(Cl)cc2Cl)c1)c1noc2c1CCCC2	13%	-26%	29	14µM*	-13	-20%[46.1 µM]
CCOCC(=O)Nc1nc2ccc(OC)cc2s1	16%[38.3 µM]	-12%	-15	18µM*	1	2%[46.1 µM]
Cc1ccc(Nc2cc(-n3nc(C)cc3C)ncn2)cc1	28%[38.3 µM]	-3%	-9	15%	-2	-3%[46.1 µM]
CC(C)(C)OC(=O)N1CCCC1C(=O)N1CCc2ccccc21 (stereo not given)	-3%	-5%	-23	0%	-3	24%[46.1 µM]
CC(NC(=O)Cn1ncc(Cl)c(Cl)c1=O)C12CC3CC(CC(C3)C1)C2 (stereo not given)	5%	-2%	18	?	.	10µM*
Cc1cc(C(=O)COc2ccccc2Cl)c(C)n1-c1ccc2c(c1)OCO2	18%	?	-106*	-6%	.	-54%
O=C(O)c1ccn(Cn2cnc3ccccc32)n1	-9%[38.3 µM]	-16%	-23	-7%	0	-4%[46.1 µM]

Source: PubChem
